Measured values as given in PubChem BioAssay AID1458 (National Center for Advancing Translational Sciences (NCATS), 2008).
About 5,900 (2.8%) of roughly 210,000 compounds were called active. About 5% were inconclusive and are not listed. Many of the other results were omitted from the sample, so actives are more common in it than they were. A number with no mark means an inactive call. Calls come from the whole dose curve; as a rule, active = well fitted activation curve with a large enough effect; inconclusive = small, poorly fitted or top-dose-only effect; inactive = no such curve, though single readings can be large or run the other way.

Experiment: qHTS Assay for Enhancers of SMN2 Splice Variant Expression; note: nearly all actives have a fitted effect of over 55% in size; for activity change, positive = activation: % of control where 0% means no effect
Settings: HEK293 SMN2-luciferase splicing reporter, luminescence, 30-36 h; series mostly up to 46.1 µM; activity change, positive = activation: at the top concentration
Method in brief: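 HEK293 cells carry an SMN2 […]–luciferase reporter in which exon 7 inclusion puts luciferase in frame. Cells were plated 10-12 h before compound addition, then incubated 30-36 h at 37C. ONE-Glo luminescence was read; sodium butyrate at 4.5 mM final served as control.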
Potency is the fitted concentration of half-maximal effect.

First: CCc1ccccc1NS(=O)(=O)c1ccc2nc(-c3ccccc3)[nH]c2c1
Second: Cc1cc(C)cc(NC(=O)CSc2oc(-c3ccccc3)nc2S(=O)(=O)c2ccc(Cl)cc2)c1
The “activity change, positive = activation” value of the first is lower: -7.51% for the first, 0.788% for the second.

First: Cc1c(NC(=O)c2cc(-c3ccc(Br)cc3)on2)c(=O)n(-c2ccccc2)n1C
Second: Cc1cc(C)c2oc(C(=O)Nc3ccc(S(=O)(=O)N(C)c4ccccc4)cc3)cc(=O)c2c1
The “activity change, positive = activation” value of the first is higher: 21.8% for the first, -2.61% for the second.

First: CC(C)Oc1ccc(CNC(=O)C2CCN(c3nc4ccccc4n(C)c3=O)CC2)cc1
Second: COc1ccc(CNC(=O)CC2Oc3ccc(C)cc3NC2=O)cc1 (stereo unspecified)
The “activity change, positive = activation” value of the first is lower: -6.21% for the first, 3.76% for the second.

Compared with `Cc1nc2ccc(NC(=O)C(F)(F)F)cc2o1`, `Cc1nc2cc(NC(=O)NCc3ccccc3)ccc2o1` is higher in “activity change, positive = activation” value: -4.98% for the first, 9.65% for the second.

First: CC(C)c1ccc(NS(=O)(=O)c2ccc3[nH]cc(C(=O)NC4CCCC4)c(=O)c3c2)cc1
Second: Cc1ccc(NC(=O)C(Cc2ccccc2)NS(=O)(=O)c2ccc3c(c2)oc(=O)n3C)cc1C (stereo unspecified)
The “activity change, positive = activation” value of the first is higher: 1.67% for the first, -9.69% for the second.

Going from `CCOc1ccc(-c2n[nH]c3c2C(c2ccccc2OC)N(c2ccc(Br)cc2)C3=O)cc1` (stereo unspecified) to `CCOc1ccc(-c2nonc2NC(=O)c2oc3ccc(CC)cc3c2C)cc1`, the “activity change, positive = activation” value rises from 1.33% to 16.2%.

First: COc1cccc(OCC(=O)NNC(=O)c2cnccn2)c1
Second: COc1cccc(OCCCN2CCCCCC2)c1
The “activity change, positive = activation” value of the first is higher: 2.02% for the first, -9.69% for the second.

First: CCCOC(=O)Nc1ccccc1C(N)=O
Second: CCOC(=O)c1nnn(CC(=O)NC(=O)Nc2ccccc2F)c1C(=O)OCC
The “activity change, positive = activation” value of the first is higher: 8.03% for the first, -4.64% for the second.

Going from `CCOC(=O)c1ccc(NC(=O)c2ncn(-c3ccccc3)n2)cc1` to `CCOC(=O)C1=C(c2ccccc2)Nc2ncnn2C1c1ccc(Cl)cc1` (stereo unspecified), the “activity change, positive = activation” value falls from 2.79% to -4.4%.

First: CCC(=O)N1CCc2cc(S(=O)(=O)CCC(=O)N3CCN(c4ccccc4F)CC3)ccc21
Second: Cc1ccc(Cl)cc1N1CCN(C(=O)CN2C(=O)COc3ccc(S(=O)(=O)N4CCOCC4)cc32)CC1
The “activity change, positive = activation” value of the first is lower: -19.7% for the first, 1.39% for the second.

Compared with `O=C(/C=C/c1ccc(Cl)cc1)Nc1ccc(S(=O)(=O)Nc2ncccn2)cc1`, `CCS(=O)(=O)c1nc(S(=O)(=O)c2ccc(C)cc2)c(NCc2ccc(Cl)cc2)s1` is lower in “activity change, positive = activation” value: 2.19% for the first, 1.21% for the second.

Compared with `CC(C)(C)c1ccc(/C=C/C(=O)NC2CCS(=O)(=O)C2)cc1` (stereo unspecified), `O=C(O)c1ccc(NC(=O)C2CCCCC2)cc1` is higher in “activity change, positive = activation” value: -25.1% for the first, 4.05% for the second.

First: CCN(CC)CCNC(=O)Cn1ncc2c3ccccc3n(Cc3ccccc3C)c2c1=O
Second: O=c1n(Cc2cccc(C(F)(F)F)c2)c2ccccc2c2nc(-c3ccccc3)nn12
The “activity change, positive = activation” value of the first is lower: -8.03% for the first, 15.6% for the second.

Compared with `COCCCNC(=O)c1c(NC(=O)c2cc(=O)c3cc(C)c(C)cc3o2)sc2c1CCCC2`, `CCOC(=O)c1ccc(NC(=O)C2CC(=O)NC(=Nc3ccc(C)c(C)c3)S2)cc1` (stereo unspecified) is lower in “activity change, positive = activation” value: 15.5% for the first, -9.52% for the second.

Going from `O=C(c1ccc(C(F)(F)F)cc1)N1CCC(c2nc(-c3ccc(S(=O)(=O)N4CCCC4)cc3)no2)CC1` to `Cc1ccc(S(=O)(=O)c2nnn3c2nc(N2CCN(c4ccccc4F)CC2)c2cc(Cl)ccc23)cc1C`, the “activity change, positive = activation” value falls from 2.89% to -3.67%.

Compared with `O=C(CSc1cccc[n+]1[O-])c1ccc(Cl)cc1`, `COc1ccccc1C(=O)CSc1cccc[n+]1[O-]` is lower in “activity change, positive = activation” value: 8.29% for the first, 4.69% for the second.

First: Cc1c(C(=O)NCc2ccccc2Br)oc2ccc3c(c12)C(=O)CC(C)(C)O3
Second: COc1ccc(CNC(=O)c2cc3c(=O)[nH]c4ccc(C)cc4c3s2)c(OC)c1
The “activity change, positive = activation” value of the first is higher: 11.5% for the first, 2.14% for the second.

First: C/C=C/c1ccc(OCCOc2ccc(C=O)cc2OC)c(OC)c1
Second: COc1cc(/C=C2/C(=O)ON=C2C)ccc1OCc1ccccc1F
The “activity change, positive = activation” value of the first is higher: -11.4% for the first, -39.6% for the second.

Compared with `CCOC(=O)c1c(C)oc2ccc(N(C(=O)c3ccncc3)S(=O)(=O)c3ccc(CC)cc3)cc12`, `CCOc1ccccc1C(=O)NC1(C(F)(F)F)NC(=O)N(CCc2ccc(OC)c(OC)c2)C1=O` (stereo unspecified) is lower in “activity change, positive = activation” value: -21.7% for the first, -22.8% for the second.

Compared with `CC(=O)Nc1cc2ccc(OC(C)=O)cc2oc1=O`, `Cc1c(C(N)=O)sc2ncn(CCOc3ccccc3)c(=O)c12` is higher in “activity change, positive = activation” value: 3.43% for the first, 4.68% for the second.

Going from `Cc1cccc2c1N(CCOc1ccccc1)C(=O)C2=O` to `CCCCN(C)CCNC(=O)C1CCCN(S(=O)(=O)c2cccc3nsnc23)C1` (stereo unspecified), the “activity change, positive = activation” value rises from -9.26% to -0.0075%.

In the case of `C(=N\n1cnnc1)/c1cccnc1`, the “activity change, positive = activation” value is reported as 3.41%.

With `Cc1ccc(NC(=O)Nc2ccc3oc(C)nc3c2)cc1` the Potency was 11.2 µM (active).
In the case of `COc1cccc(OCC(=O)Nc2ccccc2C(N)=O)c1`, the Potency is reported as 11.2 µM (active).
With `CC(C)(C)c1ccc(/C=C/C(=O)Nc2ncccn2)cc1` the Potency was 22.4 µM (active).
With `O=C(CSc1cccc[n+]1[O-])c1ccc(-c2ccccc2)cc1` the Potency was 12.6 µM (active).
With `COc1cc(/C=C2/C(=O)ON=C2C)ccc1OCc1cccc(F)c1` the Potency was 12.6 µM (active).
For `O=C(Nc1cc2ccccc2oc1=O)C1CCCCC1`, the Potency was 4.47 µM (active).
With `Cc1nn(CCOc2ccccc2)c(=O)n1-c1ccccc1F` the Potency was 17.8 µM (active).
With `COc1cccc(OCCOc2cccc(/C=N/n3cnnc3)c2)c1` the Potency was 8.91 µM (active).
